Compound activity (PubChem)
Rows were chosen to be rich in hits. Some 1.4% of all compounds tested hit in one or more screens of this group.
Sa ugtP lethal – compounds lethal to S. aureus RN4220 ugtP deletion mutant; OD600 growth, 16 h; growth inhibition, % (no concentration beside the values); 330,000 compounds, 0.54% hits; AID 1259309; in the data active = growth inhibition above about 68%;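 note: plate controls were untreated wells for no effect and antibiotic for full effect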
CCHF vOTU inh-1 – CCHFV vOTU protease inhibition. Pep-AMC fluorescence. 370,000 compounds, 0.55% hits. inhibition, % at 11.5 µM; note: 0% = vehicle wells with enzyme and 100% = no enzyme wells
PriA SSB inh – K. pneumoniae PriA-SSBct interaction inhibition; AID 1272365; AlphaScreen SSBct-PriA binding, biotinylated peptide; inhibition, % at 33 µM; 430,000 compounds, 0.6% hits; in the data active = inhibition mostly above about 37%, no sharp cut-off; inactive = mostly below about 20%;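 note: plate controls were negative control peptide for no effect and reference peptide for full effect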
Mtb hypoxia rep – inhibitors of hypoxia-regulated fluorescent reporter in Mycobacterium tuberculosis; M. tuberculosis hypoxia-regulated fluorescent reporter, fluorescence; AID 1159583; 300,000 compounds, 0.1% hits; fluorescence inhibition, % (concentration not given with the values); in the data active = fluorescence inhibition mostly above about 23%, no sharp cut-off; inactive = mostly below about 17%
Sa RN4220 lethal – kills Staphylococcus aureus RN4220. S. aureus RN4220 growth, OD600, 16 h. inhibition, % (no concentration beside the values). 330,000 compounds, 0.33% hits. AID 1259311; in the data active = inhibition above about 85%;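 note: plate controls were untreated cells for no effect and reference antibiotic for full effect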
CCHF vOTU inh-2 – confirmation of CCHF virus vOTU protease inhibitors | shares compounds with CCHF vOTU inh-1 | Recombinant CCHFV vOTU, Pep-AMC fluorescence | inhibition, % at 11.5 µM | 1,900 compounds, 17% hits | AID 686976
* = called active by the depositor; · = no result given. Cut-off read from the data, not from the text of the source, unless noted: active = inhibition above about 30%; inactive = the rest.

SMILES | Sa ugtP lethal | CCHF vOTU inh-1 | PriA SSB inh | Mtb hypoxia rep | Sa RN4220 lethal | CCHF vOTU inh-2
COC(=O)[C@]1(Cc2ccccc2)N[C@H](CN(C)C(=O)Nc2ccccc2)[C@@H]2C(=O)N(Cc3ccccc3)C(=O)[C@@H]21 | -2 | 37* | 5 | -2 | 0 | -25
O=C(CC12CC3CC(CC(C3)C1)C2)Nc1nc(-c2ccccn2)cs1 | · | · | 43 | · | · | ·
CC(C)Cc1nc(N2CCCCC2)c(C#N)c2c1CCC2 | 86* | 6 | -23 | · | 2 | ·
O=C(COC(=O)c1ccc([N+](=O)[O-])s1)Nc1ccc(F)cc1 | 7 | 82* | 10 | 13 | 7 | 72*
CCOc1cc(/C=C2/C(=O)N(c3ccccc3)N=C2C)ccc1OC(=O)c1ccco1 | 3 | 68* | -28 | 2 | 7 | -2
COc1ccc(NC(=O)C(c2cc3c(cc2[N+](=O)[O-])OCO3)N2CCN(C=O)CC2)cc1 (centres undefined) | 6 | -9 | 0 | 7 | 7 | ·
CCN=C1NC(c2ccc(F)cc2)C(C(=O)OC)=C(C)N1Cc1cccc(C(F)(F)F)c1 (centres undefined) | · | 36* | · | · | · | -12
O=c1[nH]n2c(=O)c3c([nH]c2c1N=Nc1cccc(Cl)c1)CCC3 | -2 | 23 | 3 | 16 | 10 | ·
CCCCCCn1c(=O)n2n(c1=O)C[C@]1(OC(=O)NC3CCCC3)CN(S(=O)(=O)c3ccc(C)cc3)C[C@]1(O)C2 | · | 29 | · | · | · | ·
C[n+]1c2cc(N)ccc2cc2ccc(N)cc21 | · | 88* | 13 | · | · | 54*
COc1ccccc1C(CNc1ncccc1[N+](=O)[O-])N(C)C (centres undefined) | -3 | -4 | 8 | 8 | 2 | ·
COC(=O)C1=C(C(=O)OC)SC2(S1)C(C(=O)OC)=C(C(=O)OC)Sc1c2ssc1=O | · | 32* | 96* | · | · | 9
CN(Cc1ccco1)Cc1ccc(O)c2ncccc12 | 2 | · | -5 | 10 | 1 | ·
COCCn1cc(NC(=O)Nc2cc(C)ccc2OC)c2ccccc21 | · | · | 37* | · | · | ·
Cc1noc(C)c1CCC(=O)NCCn1nc(-c2cccnc2)n(C2CC2)c1=O | · | · | -6 | · | · | ·
Cc1cccc(C(=O)N[C@@H](C)C(=O)N2CCN(c3ncccn3)CC2)c1 | 6 | 34* | 5 | 12 | 5 | -27
CCCc1nnsc1C(=O)NCC1(O)CCOc2ccccc21 (centres undefined) | · | · | 3 | · | · | ·
O=C(COC(=O)c1ccc([N+](=O)[O-])s1)Nc1ccccc1 | 13 | 61* | -2 | 2 | 14 | 75*
Cc1ccc(S(=O)(=O)Nc2ccc(Br)cc2C(NCC(=O)O)c2ccccc2)cc1 (centres undefined) | -28 | 8 | -7 | 4 | 12 | ·
CCOc1ccc(NC(=O)CSc2nnc(CCC(=O)O)c(=O)[nH]2)cc1 | · | · | -10 | · | · | ·
COc1ccc2nc(-c3ccc(C)c(NS(=O)(=O)c4ccc(F)c(C)c4)c3)cn2n1 | · | · | -7 | · | · | ·
CCOC(=O)CNC(=O)c1nnn2cc(-c3ccccc3OC)[nH]c(=O)c12 | · | · | -4 | · | · | ·
CC(SCc1ccccc1)C(=O)NN=Cc1cccs1 (centres undefined) | 6 | · | -14 | 6 | 4 | ·
COC(=O)C1=C(C)N(Cc2cccc(C(F)(F)F)c2)C(=NCc2ccc(OC)cc2)NC1c1cccc(F)c1 (centres undefined) | · | 35* | · | · | · | 4
N#Cc1c(-c2cccs2)nc(SCC(=O)c2cccs2)[nH]c1=O | 40 | 31* | -6 | · | 4 | -3
SMILES | Sa ugtP lethal | CCHF vOTU inh-1 | PriA SSB inh | Mtb hypoxia rep | Sa RN4220 lethal | CCHF vOTU inh-2
O=C(Cc1csc(Nc2ccc(F)cc2)n1)NCc1ccncc1 | · | · | -3 | · | · | ·
CCc1c(C(=O)NC2CCCc3ccccc32)[nH]c(C)c1C(C)=O (centres undefined) | -8 | 15 | 5 | 4 | 3 | ·
O=C(Nc1ccc(O)cc1C(=O)O)c1ccc(NC(=O)c2ccco2)cc1 | 2 | 37* | 0 | 5 | 2 | -3
O=[N+]([O-])c1ccc(NN=Cc2cccnc2)cc1 | 16 | · | -9 | 5 | 1 | ·
CCn1cc(C(=O)O)c(=O)c2cnc(N3CCN(C(=S)NC(=O)c4ccc(OC)cc4)CC3)nc21 | 86* | 3 | -6 | 14 | 46 | ·
CC1CCCN(C2=C(NS(=O)(=O)c3ccc(Br)cc3)C(=O)c3ccccc3C2=O)C1 (centres undefined) | · | 24 | 0 | · | · | ·
C[C@@H]1CN(C(=O)OC(C)(C)C)CCN1c1ccc(N2CC[C@H](O)C2)c(C#N)c1 | · | 48* | · | · | · | -16
